SW480 rerep = induces DNA re-replication in SW480 colon adenocarcinoma cells. SW480 DNA re-replication, Hoechst DNA content imaging, 48 h. 340,000 compounds, 1.8% hits. Potency, µM (series often up to 46.1 µM), usual class: activators; also: nearly all actives have a fitted effect of over 55% in size
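Cells (250 per well) received 23 nL compound or DMSO by pin tool and were kept 48 hr at 37 C, 5% CO2. Nuclei were then stained with Hoechst for 40 min and scanned for DNA content.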
MCF10A rerep = DNA re-replication induction in MCF 10a cells | MCF 10A DNA re-replication, Hoechst nuclear intensity, 48 h | Potency, µM (top dose mostly 46.1 µM), most hits filed as activators | 350,000 compounds, 2.9% hits; also: nearly all actives have a fitted effect of over 50% in size
Gal4-VP16 FLuc = inhibits Gal4-VP16 luciferase reporter, ROR gamma counter-screen; 310,000 compounds, 3.5% hits; Drosophila S2 Gal4-VP16 UAS-luciferase, luminescence, 20 h; Potency, µM (highest dose often 53.6 µM), most hits filed as inhibitors;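 also: Gal4-VP16 expression switched on by copper sulfate through the metallothionein promoter; nearly all actives have a fitted effect of over 50% in size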
ELG1 repair inh = blocks ELG1-dependent DNA repair in HEK293T cells; 330,000 compounds, 2.3% hits; Potency, µM (top dose mostly 46.1 µM), hits mostly inhibitors; HEK293T ELG1-luciferase reporter, luminescence, 16 h; DNA damage induced by 5-fluorouridine; AID 504467; also: nearly all actives have a fitted effect of over 55% in size
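5-Fluorouridine DNA damage + compound/DMSO, 2,000 cells/well, 16 h, 37 °C/5% CO2. ONE-Glo, 30 min RT, luminescence. Readout = decrease in reporter signal.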
RORg inh = ROR gamma (mouse) transcription inhibition; Potency, µM (highest dose often 53.6 µM), actives largely listed as inhibitors; P51450; 310,000 compounds, 5.4% hits; Drosophila S2 Gal4-RORgamma UAS-luciferase reporter, 20 h; also: nearly all actives have a fitted effect of over 60% in size
Target sequence (P51450 whole entry, looked up, the tested form may be a part): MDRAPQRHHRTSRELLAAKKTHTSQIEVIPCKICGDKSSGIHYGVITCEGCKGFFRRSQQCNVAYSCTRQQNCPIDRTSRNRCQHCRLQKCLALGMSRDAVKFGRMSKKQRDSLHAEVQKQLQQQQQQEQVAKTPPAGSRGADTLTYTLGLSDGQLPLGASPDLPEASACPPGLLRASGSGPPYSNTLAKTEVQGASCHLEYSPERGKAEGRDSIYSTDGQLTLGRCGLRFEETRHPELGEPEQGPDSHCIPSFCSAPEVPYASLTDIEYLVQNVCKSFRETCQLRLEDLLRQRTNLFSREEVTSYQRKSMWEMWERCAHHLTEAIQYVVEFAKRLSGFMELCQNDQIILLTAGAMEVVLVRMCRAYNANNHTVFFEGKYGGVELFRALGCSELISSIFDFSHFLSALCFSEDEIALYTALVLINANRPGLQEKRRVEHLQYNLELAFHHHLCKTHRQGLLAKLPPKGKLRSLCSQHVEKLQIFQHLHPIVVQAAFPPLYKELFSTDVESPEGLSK
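Drosophila Schneider cells stably carrying a metallothionein-driven Gal4 DBD–ROR gamma fusion and a UAS-Photinus luciferase reporter were exposed to compound for 1 hr, then induced with copper sulfate (700 uM final) for 20 hr at ambient temperature before luminescence reading.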
Of the large screens only hits and unclear results are named; the others gave an inactive call. Hits are enriched below; roughly 10% of the tested compounds scored in any of these assays. Calls follow the shape of the dose curve; as a rule, active = well fitted curve in the direction sought with a large enough effect; inconclusive = small, poorly fitted or top-dose-only effect, or another doubt; inactive = no such curve, though single readings can be large; an effect the other way counts as inactive or inconclusive.

O=C(O)CCC(=O)c1cccc2ccccc12	none
COc1cccc(CNC(=O)C(NS(=O)(=O)c2ccc3c(c2)CCN3C(C)=O)C(C)C)c1 (stereo unspecified)	ELG1 repair inh inconclusive
Cc1ccc(S(=O)(=O)n2c(C)nc3cc(C)ccc32)cc1	none
CCCCN=C1NC(=O)C(CC(=O)Nc2ccc(Cl)cc2)S1 (stereo unspecified)	none
O=C(Nc1cccnc1)c1ccc2nc(-c3ccccc3)c(-c3ccccc3)nc2c1	MCF10A rerep inconclusive, ELG1 repair inh 23.1µM
COc1cc(/C=C/C(=O)c2c(O)ccc3c(C)cc(=O)oc23)ccc1O	Gal4-VP16 FLuc inconclusive, RORg inh 13µM (no result: ELG1 repair inh)
Cc1c(CCC(=O)NCCCn2ccnc2)c(=O)oc2c(C)c3occ(C(C)(C)C)c3cc12	SW480 rerep 21µM, MCF10A rerep inconclusive
CCN(Cc1cnn(C)c1)Cc1nc(C2(c3ccc(C)cc3)CCCC2)no1	none
CC(C)c1ccc(S(=O)(=O)/N=C2\C=C(NS(=O)(=O)c3ccccc3)C(=O)c3ccccc32)cc1	SW480 rerep inconclusive, MCF10A rerep inconclusive, ELG1 repair inh inconclusive
COC(=O)c1cc(S(=O)(=O)N2c3ccccc3CC2C)c[nH]1 (stereo unspecified)	none
Cc1nc(C(=O)NNC(=O)c2ccc(Cl)cc2)c(C(F)(F)F)o1	SW480 rerep inconclusive, Gal4-VP16 FLuc inconclusive, ELG1 repair inh inconclusive, RORg inh 11µM
COCCNC(=S)N/N=C(\C)c1ccc(Cl)c(Cl)c1Cl	Gal4-VP16 FLuc 7.9µM, RORg inh 4µM
COc1ccc(NC(=S)N2CCC(NC(=O)c3ccc(OC)cc3)CC2)cc1	MCF10A rerep inconclusive, ELG1 repair inh inconclusive
CC(OC(=O)c1cc(=O)[nH]c2ccccc12)C(=O)Nc1ccccc1F (stereo unspecified)	none (no result: Gal4-VP16 FLuc, RORg inh)
COc1ccc(C2CC(=O)N(CC(=O)NCC3CCCO3)c3ccccc3S2)cc1OC (stereo unspecified)	none
COc1ccc(OCCSc2nc(C)nc3ccccc23)cc1	MCF10A rerep inconclusive, ELG1 repair inh inconclusive
O=C1CCCC2=C1C(c1ccc(O)cc1)c1c(ccc3ccccc13)N2 (stereo unspecified)	SW480 rerep inconclusive, MCF10A rerep 16.4µM
Cc1cnc(C(=O)N2CCCC(C(=O)c3ccc(C(C)(C)C)cc3)C2)cn1 (stereo unspecified)	none
O=C(Nc1ccc(Cl)cc1)C1(S(=O)(=O)c2ccccc2)CC1	none (no result: Gal4-VP16 FLuc, RORg inh)
O=c1[nH]nc(-c2ccc(F)cc2)cc1Cc1ccccc1	none
CCCOC(=O)c1ccc(Oc2c(-c3ccc(OC)cc3O)n[nH]c2C)cc1	MCF10A rerep inconclusive, Gal4-VP16 FLuc inconclusive, ELG1 repair inh inconclusive, RORg inh 7.08µM
NC1=NC(c2ccc(Cl)cc2)C(C(=O)c2ccccc2)N1 (stereo unspecified)	SW480 rerep inconclusive, MCF10A rerep 5.8µM, ELG1 repair inh inconclusive
CCOC(=O)/C(=N/Nc1ccccc1)Sc1nnnn1-c1ccc(C)cc1	MCF10A rerep inconclusive, RORg inh inconclusive
COc1ccc(C(=O)/C=C/c2ccc(N3CCCCC3)c([N+](=O)[O-])c2)c(OC)c1	SW480 rerep inconclusive, MCF10A rerep 12µM, RORg inh inconclusive
O=C(CCN1CCN(CC(=O)Nc2ccccc2Cl)CC1)Nc1ccccc1F	ELG1 repair inh inconclusive
O=[N+]([O-])c1ccc(/C=N/n2c(-c3ccccc3)n[nH]c2=S)cc1	Gal4-VP16 FLuc 10µM, RORg inh 1.3µM
Cc1ccc(CNC(=O)CCCN2C(=S)NC(C)(C)CC2C)cc1 (stereo unspecified)	RORg inh inconclusive
CCCCc1ccc(NC(=S)N2CCCC2)cc1	Gal4-VP16 FLuc 10µM, ELG1 repair inh inconclusive, RORg inh 11µM
O=C1NC(=S)N(c2cccc(Cl)c2)C12CCCCC2	Gal4-VP16 FLuc inconclusive, RORg inh 13µM
COc1cccc(/C=N/Nc2ncnc3c2[nH]c2ccc(C)cc23)c1OC	Gal4-VP16 FLuc inconclusive, RORg inh 6.31µM
CCCn1c(C2CCCN2c2nc(-c3cccc(Br)c3)cs2)nc2ccccc21 (stereo unspecified)	Gal4-VP16 FLuc inconclusive, RORg inh 2.5µM
O=C(N/N=C/c1cccc(O)c1)c1cc(-c2ccccc2)nc2ccccc12	ELG1 repair inh inconclusive
CCC(C)C(NC(=O)OC(C)(C)C)C(=O)NC(C(=O)NC(C)C(N)=O)C(C)C (stereo unspecified)	none
COC(=O)c1cc(S(=O)(=O)NCc2ccccc2)c[nH]1	none
CCn1c2c(c3cc(OCC(C)C)ccc31)CCCC2=O	RORg inh inconclusive
COc1cc([N+](=O)[O-])cc(/C=N/NC(=O)C(C)Nc2ccccc2C)c1O (stereo unspecified)	SW480 rerep inconclusive, MCF10A rerep 1.6µM, Gal4-VP16 FLuc 0.5µM, ELG1 repair inh inconclusive, RORg inh 0.32µM
Cc1cnn(C(=S)NCCc2ccccc2)c1	Gal4-VP16 FLuc inconclusive, ELG1 repair inh inconclusive, RORg inh 14µM
CCCCCC(=O)NNC(=S)NC(=O)c1ccccc1[N+](=O)[O-]	RORg inh inconclusive
COc1ccc(/C=N/OCC(=O)N=Nc2c(O)[nH]c3ccc(Br)cc23)cc1OC	MCF10A rerep inconclusive, Gal4-VP16 FLuc inconclusive, ELG1 repair inh 13µM
Cc1ccc(-c2nn(CC(=O)NCc3cc(-c4nn(C)c(=O)c5ccccc45)ccc3C)c(=O)c3ccccc23)cc1	SW480 rerep 6.5µM, MCF10A rerep 9.2µM, RORg inh inconclusive
CCC(=O)c1cc(F)c(N2CCN(C(=O)Cc3ccccc3)CC2)cc1C	Gal4-VP16 FLuc 13µM, ELG1 repair inh inconclusive
CCCc1ccc(C(=O)NNc2ccccc2F)cc1	MCF10A rerep inconclusive, ELG1 repair inh inconclusive
Cc1ccc(C(=O)NCc2ccccc2CN2CCCC2)cc1S(=O)(=O)N1CCOCC1	none (no result: Gal4-VP16 FLuc, RORg inh)
CCc1ccc(NC(=O)CCc2ccc(C)o2)cc1	SW480 rerep inconclusive, MCF10A rerep 16µM
CCCn1nnnc1NC(=O)COc1ccc(Cl)c(C)c1	Gal4-VP16 FLuc 4.5µM, RORg inh 5µM (no result: SW480 rerep)
Cc1ccc(-c2nn(-c3ccccc3)cc2/C=N/NC(=O)c2ccc(Br)o2)cc1	MCF10A rerep inconclusive, Gal4-VP16 FLuc 4µM, ELG1 repair inh inconclusive, RORg inh 2.8µM
COc1ccc2nc3n(c(=O)c2c1)-c1cc(Cl)ccc1C(=O)NC3Cc1ccccc1 (stereo unspecified)	none (no result: SW480 rerep, MCF10A rerep, Gal4-VP16 FLuc, RORg inh)
Cn1c(=N)n(CC(=O)C(C)(C)C)c2ccccc21	MCF10A rerep inconclusive, Gal4-VP16 FLuc inconclusive, ELG1 repair inh inconclusive, RORg inh 11µM
O=C(Nc1ccc(F)cc1)C(Sc1nc2ccccc2[nH]1)c1ccccc1 (stereo unspecified)	SW480 rerep inconclusive, MCF10A rerep 11.6µM, RORg inh inconclusive
CCC(C)NC(=O)CCc1nnc2ccc(N3CCC(C)CC3)nn12 (stereo unspecified)	none

Source: PubChem BioAssay
